CYP2C9 inhib = inhibitors of human CYP2C9 | P11712 | CYP2C9 Supersomes, luciferin-H conversion, luminescence | inhibition, % at 5 µM | 20% of 96,000 active | AID 777;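 active = blocking of liver enzyme CYP2C9 beyond about 50% at 5 µM, limit read from the data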
CYP2C19 inhib = human CYP2C19 inhibition; inhibition, % at 5 µM; 21% of 96,000 active; CYP2C19 Supersomes, luciferin-H EGE luminescence, 30 min;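 active = CYP2C19 inhibition above a set limit at 5 µM in the primary screen, cut at about 50% in these data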;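 also: plate controls were negative control wells for no effect and 2.5 mM tranylcypromine positive control for full effect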
CYP2C19 act = activators of human cytochrome P450 2C19; P33261; recombinant CYP2C19, luciferin-H EGE luminescence; stronger effect = higher value; 0 = fully inhibited enzyme, 1 = untreated enzyme; activation factor at 5 µM; 96,000 tested, under 10 active; AID 1025;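 active = activation factor of at least 2 at 5 µM in the primary screen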;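 also: 0 = wells with 2.5 mM tranylcypromine and 1 = vehicle-only wells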
CYP2C9 activ = CYP2C9 (human) activation. AID 1024. P11712. recombinant CYP2C9, luciferin-H conversion, luminescence; stronger effect = higher value; factor 1 = untreated enzyme, 0 = blocked. 1.4% of 96,000 active. activation factor at 5 µM;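 active = activation factor of 2 or more for CYP2C9 at a 5 µM dose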;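 also: 0 = sulfaphenazole-blocked wells and 1 = vehicle-only wells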
* marks the source's active call; other numbers are inactive results. This is a sample that favours compounds with a hit; in the whole collection about 31% have one here.

SMILES	CYP2C9 inhib	CYP2C19 inhib	CYP2C19 act	CYP2C9 activ
O=C(NNS(=O)(=O)c1ccccc1)c1sccc1-n1cccc1	33.6	39.7	0.6	0.7
O=C(N/N=C\c1ccccn1)C1COc2cc3ccccc3cc2O1 (stereo not given)	-3.7	13.8	0.9	1
Cc1ccc(-c2nc(-c3ccccn3)no2)cc1	58.0*	87.4*	0.1	0.4
CCSCc1nnc(SCC(=O)Nc2cccc(SC)c2)n1C	32.3	90.9*	0.1	0.7
CCOC(=O)/C=c1\sc2n(c1=O)CCN=2	-7.0	-2.8	1	1.1
CCOc1ccccc1Nc1ncccc1C(=O)O	12.5	5.8	0.9	0.9
CCCc1cc(=O)[nH]c(SCc2ccc(Cl)cc2)n1	71.5*	86.5*	0.1	0.3
CCN1C(=O)CC(Sc2ccccc2N)C1=O (stereo not given)	41.3	54.1*	0.5	0.6
CC(NC(=O)c1ccc(S(=O)(=O)N(C)C)cc1)c1ccccc1 (stereo not given)	54.1*	45.7	0.5	0.5
O=C(O)c1ccc2cccc(Cl)c2c1O	-4.8	-11.2	1.1	1
CCOC(=O)C1CCN(C(=O)c2cccnc2)CC1	-1.9	29.0	0.7	1
Cc1cc2c(c(=O)n1C)C(Cc1ccccc1)C(C#N)=C(N)O2 (stereo not given)	33.9	83.0*	0.2	0.7
CCC(=O)N1CCN(c2ccc(Cl)cc2NC(=O)Cc2ccc(Cl)cc2)CC1	45.2	51.2*	0.5	0.5
COc1cc(S(=O)(=O)N(Cc2ccco2)C2CCCC2)ccc1-n1cnnn1	74.2*	98.4*	0	0.3
Cc1cccc(Oc2coc3cc(OC(=O)c4cc5ccccc5oc4=O)ccc3c2=O)c1	-114.0	-10.9	1.1	2.1*
CC12CCC(c3nnc(SCC(=O)Nc4cccc5ccccc45)nc31)C2(C)C (stereo not given)	21.5	16.2	0.8	0.8
c1ccc(-c2csc(Cc3nnc4n3CCCCC4)n2)cc1	5.5	24.1	0.8	0.9
C#CCOC(=O)c1ccc(-n2cncn2)nc1	33.0	81.8*	0.2	0.7
CCn1c2ccc(CC(=O)O)cc2c2cc(CC(=O)O)ccc21	1.5	7.7	0.9	1
Clc1cc(Br)ccc1OCCOCCOc1cccc2cccnc12	-70.6	66.2*	0.3	1.7
COc1ccc(CN2C(=O)CN=C2Nc2cccc(C)c2C)cc1	39.9	34.9	0.7	0.6
O=C(N/N=C/c1cccs1)C1COc2ccccc2O1 (stereo not given)	44.7	82.3*	0.2	0.6
O=C1c2cccnc2C(Nc2ccccc2)N1Cc1ccco1 (stereo not given)	15.1	17.5	0.8	0.8
COc1ccc(CCNc2c(N)n(Cc3ccccc3)c(=O)[nH]c2=O)cc1OC	43.1	22.1	0.8	0.6
Cc1nc(N2CCN(C(=O)COc3ccccc3)CC2)c2c(C)c(C)sc2n1	92.6*	36.0	0.6	0.1
CCCC(=O)Nn1cnc2c(c1=O)C1(CCCC1)Cc1ccccc1-2	48.6	34.6	0.7	0.5
O=C(CSc1nc(Cc2ccccc2)nc2ccccc12)Nc1nc2c(s1)CCCC2	93.1*	84.8*	0.2	0.1
O=C(NCc1ccccc1F)C1CCCN(C(=O)NC2CCCCC2)C1 (stereo not given)	-0.6	-2.7	1	1
